# Laboratory results: paper PMC7862700, “An all-to-all approach to the identification of sequence-specific readers for epigenetic DNA modifications on cytosine”
# Columns and labels:
# Assay in all cases: DAPPL (digital affinity profiling via proximity ligation, sequencing); 10 mM Tris-HCl pH 7.5, 50 mM NaCl, 1 mM DTT, 4% glycerol, room temperature, 30 min; GST-TFs on glutathione beads, 16-mer random dsDNA library, 0.1% formaldehyde crosslink after washing; high values mean tight binding
# Conditions in all cases: protein: recombinant; tags: N-terminal GST; dsDNA, one strand shown
# [1] = target: T1, FLI1 (Homo sapiens, UniProt Q01543 1-452)
# T1 sequence: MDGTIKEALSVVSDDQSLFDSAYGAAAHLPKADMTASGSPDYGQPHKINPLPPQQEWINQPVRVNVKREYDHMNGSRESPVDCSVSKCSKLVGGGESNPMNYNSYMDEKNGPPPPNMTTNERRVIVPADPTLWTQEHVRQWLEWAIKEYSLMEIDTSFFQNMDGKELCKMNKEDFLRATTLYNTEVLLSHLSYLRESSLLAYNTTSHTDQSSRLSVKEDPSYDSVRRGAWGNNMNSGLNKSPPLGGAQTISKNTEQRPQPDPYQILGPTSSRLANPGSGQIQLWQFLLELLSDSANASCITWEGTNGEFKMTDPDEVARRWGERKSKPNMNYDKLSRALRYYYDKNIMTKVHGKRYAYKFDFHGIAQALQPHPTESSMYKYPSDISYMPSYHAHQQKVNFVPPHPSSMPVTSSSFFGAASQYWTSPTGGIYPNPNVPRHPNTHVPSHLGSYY
# Outline: (§1)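 After expression in yeast as GST fusions, human transcription factors were bound to glutathione beads, DNA-barcoded and mixed with a tag-only sample. The pools were incubated with 200 nmole of a 16-mer random double-stranded DNA library in Tris/NaCl/DTT/glycerol buffer (30 min, room temperature), washed and crosslinked with 0.1% formaldehyde. Proximity ligation with BsaI/T4 ligase ran for 1 h at 37 °C, before PCR amplification and sequencing on an Illumina NextSeq500. Binding signal is a hexamer's read frequency for a factor divided by its frequency for the tag-only sample.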
# [2] = target: T2, ELK1 (Homo sapiens, UniProt P19419 1-428)
# T2 sequence: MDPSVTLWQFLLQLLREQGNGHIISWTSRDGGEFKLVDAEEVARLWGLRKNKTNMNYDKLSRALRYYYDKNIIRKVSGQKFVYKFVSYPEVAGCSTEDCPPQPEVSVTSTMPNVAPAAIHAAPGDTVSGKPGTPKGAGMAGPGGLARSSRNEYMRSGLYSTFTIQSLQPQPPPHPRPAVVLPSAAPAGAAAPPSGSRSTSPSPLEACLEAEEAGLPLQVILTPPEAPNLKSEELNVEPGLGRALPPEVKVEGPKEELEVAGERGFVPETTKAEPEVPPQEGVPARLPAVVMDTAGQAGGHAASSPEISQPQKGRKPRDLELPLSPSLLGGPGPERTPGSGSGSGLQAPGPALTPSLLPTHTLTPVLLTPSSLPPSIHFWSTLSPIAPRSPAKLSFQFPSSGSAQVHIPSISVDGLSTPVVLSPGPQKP
# Outline: as §1
# [3] = target: T3, GABPA (Homo sapiens, UniProt Q06546 1-454)
# T3 sequence: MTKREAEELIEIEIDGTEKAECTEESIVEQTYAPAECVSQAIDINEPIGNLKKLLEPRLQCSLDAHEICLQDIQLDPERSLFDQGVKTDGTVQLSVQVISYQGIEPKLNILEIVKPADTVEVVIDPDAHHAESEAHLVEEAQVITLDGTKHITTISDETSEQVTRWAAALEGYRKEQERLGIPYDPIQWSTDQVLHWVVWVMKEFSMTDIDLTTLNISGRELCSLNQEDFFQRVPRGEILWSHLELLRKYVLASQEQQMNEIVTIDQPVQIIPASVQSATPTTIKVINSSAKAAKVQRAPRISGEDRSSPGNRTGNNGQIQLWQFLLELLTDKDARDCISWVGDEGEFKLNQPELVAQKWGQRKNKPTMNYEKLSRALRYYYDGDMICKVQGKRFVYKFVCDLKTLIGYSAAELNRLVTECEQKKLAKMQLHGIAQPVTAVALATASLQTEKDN
# Outline: as §1
# [4] = target: T4, ERG (Homo sapiens, UniProt P11308 1-479)
# T4 sequence: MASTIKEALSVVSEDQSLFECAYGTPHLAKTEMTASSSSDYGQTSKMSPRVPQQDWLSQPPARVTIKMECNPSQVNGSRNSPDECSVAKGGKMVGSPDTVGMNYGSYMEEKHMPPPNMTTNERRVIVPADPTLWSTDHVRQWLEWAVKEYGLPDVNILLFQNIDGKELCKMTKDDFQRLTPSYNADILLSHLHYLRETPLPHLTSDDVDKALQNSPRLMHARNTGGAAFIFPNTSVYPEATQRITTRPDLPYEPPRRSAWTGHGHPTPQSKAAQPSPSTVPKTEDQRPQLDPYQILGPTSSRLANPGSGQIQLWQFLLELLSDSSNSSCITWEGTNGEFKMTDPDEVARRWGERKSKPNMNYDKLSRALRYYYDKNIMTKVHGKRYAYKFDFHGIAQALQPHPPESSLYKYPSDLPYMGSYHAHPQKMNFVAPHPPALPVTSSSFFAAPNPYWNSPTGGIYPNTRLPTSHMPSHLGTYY
# Outline: as §1
# [5] = target: ELF1 (Homo sapiens, UniProt P32519 1-619)
# Outline: as §1
# [6] = target: T5, EHF (Homo sapiens, UniProt Q9NZC4 1-300)
# T5 sequence: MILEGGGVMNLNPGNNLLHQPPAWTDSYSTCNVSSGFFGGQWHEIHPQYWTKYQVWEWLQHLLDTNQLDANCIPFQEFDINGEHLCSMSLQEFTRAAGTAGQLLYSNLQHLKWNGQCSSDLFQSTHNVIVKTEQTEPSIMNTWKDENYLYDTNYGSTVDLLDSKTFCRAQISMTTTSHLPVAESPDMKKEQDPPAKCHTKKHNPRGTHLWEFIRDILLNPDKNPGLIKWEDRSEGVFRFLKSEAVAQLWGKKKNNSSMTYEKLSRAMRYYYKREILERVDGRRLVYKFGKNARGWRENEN
# Outline: as §1
# [7] = target: SPIB (Homo sapiens, UniProt Q01892 1-262)
# Outline: as §1
# [8] = target: T6, ELK3 (Homo sapiens, UniProt P41970 1-407)
# T6 sequence: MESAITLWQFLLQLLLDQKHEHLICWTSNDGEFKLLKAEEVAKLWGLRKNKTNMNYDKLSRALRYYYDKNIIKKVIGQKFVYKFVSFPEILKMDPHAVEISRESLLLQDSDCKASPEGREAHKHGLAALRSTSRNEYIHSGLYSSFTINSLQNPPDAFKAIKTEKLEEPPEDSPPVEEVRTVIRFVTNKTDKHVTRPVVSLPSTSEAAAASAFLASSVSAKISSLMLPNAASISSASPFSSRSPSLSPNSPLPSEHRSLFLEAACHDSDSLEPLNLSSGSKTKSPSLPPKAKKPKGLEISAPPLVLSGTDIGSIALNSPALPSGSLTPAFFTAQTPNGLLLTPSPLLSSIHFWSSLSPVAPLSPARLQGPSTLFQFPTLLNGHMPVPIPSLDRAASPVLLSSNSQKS
# Outline: as §1
# [9] = target: T7, FEV (Homo sapiens, UniProt Q99581 1-238)
# T7 sequence: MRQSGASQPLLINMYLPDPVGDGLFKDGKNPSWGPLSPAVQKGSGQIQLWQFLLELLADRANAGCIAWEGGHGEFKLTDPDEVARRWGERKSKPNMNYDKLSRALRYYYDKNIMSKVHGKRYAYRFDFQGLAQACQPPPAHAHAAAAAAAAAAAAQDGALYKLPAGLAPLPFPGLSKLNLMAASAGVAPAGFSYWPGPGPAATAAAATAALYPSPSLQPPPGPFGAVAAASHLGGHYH
# Outline: as §1
# [10] = target: ETV5 (Homo sapiens, UniProt P41161 1-510)
# Outline: as §1
# [11] = target: T8, SPIC (Homo sapiens, UniProt Q8N5J4 1-248)
# T8 sequence: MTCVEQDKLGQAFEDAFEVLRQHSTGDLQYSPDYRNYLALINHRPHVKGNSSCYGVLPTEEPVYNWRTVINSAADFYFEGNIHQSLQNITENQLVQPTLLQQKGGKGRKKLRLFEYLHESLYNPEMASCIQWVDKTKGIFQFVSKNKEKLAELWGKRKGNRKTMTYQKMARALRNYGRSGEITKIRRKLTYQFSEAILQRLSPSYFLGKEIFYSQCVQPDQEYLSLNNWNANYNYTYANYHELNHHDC
# Outline: as §1
# [12] = target: ELF4 (Homo sapiens, UniProt Q99607 1-663)
# Outline: as §1
# [13] = target: ETV1 (Homo sapiens, UniProt P50549 1-477)
# Outline: as §1
# [14] = target: T9, ERF (Homo sapiens, UniProt P50548 1-548)
# T9 sequence: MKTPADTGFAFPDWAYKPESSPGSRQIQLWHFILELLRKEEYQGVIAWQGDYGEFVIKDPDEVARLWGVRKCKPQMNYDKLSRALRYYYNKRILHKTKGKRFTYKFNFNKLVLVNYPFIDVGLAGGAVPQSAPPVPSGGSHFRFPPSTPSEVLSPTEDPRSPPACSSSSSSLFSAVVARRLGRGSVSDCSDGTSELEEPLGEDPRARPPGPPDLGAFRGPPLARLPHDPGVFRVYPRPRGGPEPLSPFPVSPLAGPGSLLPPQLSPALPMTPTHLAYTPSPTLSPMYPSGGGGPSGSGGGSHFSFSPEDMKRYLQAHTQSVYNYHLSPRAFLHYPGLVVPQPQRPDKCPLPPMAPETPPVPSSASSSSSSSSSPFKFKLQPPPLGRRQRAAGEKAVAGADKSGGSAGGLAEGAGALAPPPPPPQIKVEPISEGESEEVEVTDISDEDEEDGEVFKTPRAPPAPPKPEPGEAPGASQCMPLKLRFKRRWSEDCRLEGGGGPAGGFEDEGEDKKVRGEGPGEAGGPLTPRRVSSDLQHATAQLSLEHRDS
# Outline: as §1
# [15] = target: T10, ETV3L (Homo sapiens, UniProt Q6ZN32 1-361)
# T10 sequence: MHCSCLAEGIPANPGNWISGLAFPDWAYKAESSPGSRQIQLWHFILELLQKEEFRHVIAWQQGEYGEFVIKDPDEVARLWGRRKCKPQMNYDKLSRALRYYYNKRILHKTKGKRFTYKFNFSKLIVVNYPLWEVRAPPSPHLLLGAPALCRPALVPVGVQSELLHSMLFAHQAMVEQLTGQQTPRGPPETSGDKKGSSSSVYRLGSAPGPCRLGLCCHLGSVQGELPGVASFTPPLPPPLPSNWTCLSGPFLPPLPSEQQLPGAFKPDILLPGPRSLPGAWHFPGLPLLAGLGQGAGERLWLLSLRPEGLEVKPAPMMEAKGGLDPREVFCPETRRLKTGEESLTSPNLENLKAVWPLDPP
# Outline: as §1
# [16] = target: T11, ETS2 (Homo sapiens, UniProt P15036 1-469)
# T11 sequence: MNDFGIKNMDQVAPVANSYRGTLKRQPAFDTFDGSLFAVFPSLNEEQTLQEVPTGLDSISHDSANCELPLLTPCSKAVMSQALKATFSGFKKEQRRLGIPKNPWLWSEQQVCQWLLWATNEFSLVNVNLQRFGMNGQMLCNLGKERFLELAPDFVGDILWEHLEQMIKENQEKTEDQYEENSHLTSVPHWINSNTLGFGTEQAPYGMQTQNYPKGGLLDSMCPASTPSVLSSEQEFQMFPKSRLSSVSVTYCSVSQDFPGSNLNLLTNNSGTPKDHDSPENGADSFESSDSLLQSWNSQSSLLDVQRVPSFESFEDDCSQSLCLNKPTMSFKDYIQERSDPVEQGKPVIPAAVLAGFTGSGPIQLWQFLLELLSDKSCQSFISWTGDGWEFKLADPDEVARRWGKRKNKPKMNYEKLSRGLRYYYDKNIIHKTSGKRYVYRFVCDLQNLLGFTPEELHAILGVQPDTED
# Outline: as §1
# [17] = target: T12, SPDEF (Homo sapiens, UniProt O95238 1-335)
# T12 sequence: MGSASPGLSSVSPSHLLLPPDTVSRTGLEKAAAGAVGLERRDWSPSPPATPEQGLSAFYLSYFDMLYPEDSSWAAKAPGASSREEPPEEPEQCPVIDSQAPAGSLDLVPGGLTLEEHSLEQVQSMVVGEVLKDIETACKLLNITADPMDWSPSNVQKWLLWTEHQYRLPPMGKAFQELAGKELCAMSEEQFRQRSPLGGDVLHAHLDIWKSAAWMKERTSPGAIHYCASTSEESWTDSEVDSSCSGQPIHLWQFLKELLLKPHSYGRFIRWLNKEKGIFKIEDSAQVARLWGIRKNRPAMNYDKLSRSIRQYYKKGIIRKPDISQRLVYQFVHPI
# Outline: as §1
# [18] = target: T13, ETV3 (Homo sapiens, UniProt P41162-2 1-143)
# T13 sequence: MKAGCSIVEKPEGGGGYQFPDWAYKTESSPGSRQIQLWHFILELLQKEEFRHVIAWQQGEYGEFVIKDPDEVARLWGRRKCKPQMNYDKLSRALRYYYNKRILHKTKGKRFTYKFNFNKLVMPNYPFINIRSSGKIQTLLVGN
# Outline: as §1
# [19] = target: ETV6 (Homo sapiens, UniProt P41212 1-452)
# Outline: as §1
# Chain of ETV5 (P41161 whole entry): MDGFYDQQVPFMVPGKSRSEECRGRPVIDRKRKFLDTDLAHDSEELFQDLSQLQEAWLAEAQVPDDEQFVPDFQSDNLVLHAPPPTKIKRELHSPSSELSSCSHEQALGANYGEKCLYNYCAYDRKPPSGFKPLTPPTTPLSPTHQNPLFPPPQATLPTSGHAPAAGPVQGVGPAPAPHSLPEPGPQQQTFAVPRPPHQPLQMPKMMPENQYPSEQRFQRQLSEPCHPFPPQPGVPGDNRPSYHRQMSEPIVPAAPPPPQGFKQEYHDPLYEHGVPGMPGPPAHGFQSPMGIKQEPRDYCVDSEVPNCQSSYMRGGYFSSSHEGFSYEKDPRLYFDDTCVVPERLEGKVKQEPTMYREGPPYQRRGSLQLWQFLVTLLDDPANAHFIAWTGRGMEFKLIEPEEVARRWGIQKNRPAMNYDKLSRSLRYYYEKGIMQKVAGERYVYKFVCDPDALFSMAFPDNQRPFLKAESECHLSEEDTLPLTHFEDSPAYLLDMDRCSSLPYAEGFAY
# Chain of ETV6 (P41212 whole entry): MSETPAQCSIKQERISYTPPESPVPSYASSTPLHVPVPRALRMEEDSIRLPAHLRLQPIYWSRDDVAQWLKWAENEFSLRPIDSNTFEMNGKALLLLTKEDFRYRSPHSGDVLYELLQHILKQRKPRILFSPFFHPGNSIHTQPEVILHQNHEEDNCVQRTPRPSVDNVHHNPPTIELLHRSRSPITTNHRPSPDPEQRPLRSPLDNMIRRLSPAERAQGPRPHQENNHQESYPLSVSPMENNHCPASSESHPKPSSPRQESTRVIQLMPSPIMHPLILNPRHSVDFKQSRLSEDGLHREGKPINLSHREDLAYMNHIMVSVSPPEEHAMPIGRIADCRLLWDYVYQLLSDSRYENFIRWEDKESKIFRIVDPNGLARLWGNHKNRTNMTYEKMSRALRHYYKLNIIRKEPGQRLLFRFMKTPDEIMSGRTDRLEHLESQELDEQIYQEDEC
# Chain of ETV1 (P50549 whole entry): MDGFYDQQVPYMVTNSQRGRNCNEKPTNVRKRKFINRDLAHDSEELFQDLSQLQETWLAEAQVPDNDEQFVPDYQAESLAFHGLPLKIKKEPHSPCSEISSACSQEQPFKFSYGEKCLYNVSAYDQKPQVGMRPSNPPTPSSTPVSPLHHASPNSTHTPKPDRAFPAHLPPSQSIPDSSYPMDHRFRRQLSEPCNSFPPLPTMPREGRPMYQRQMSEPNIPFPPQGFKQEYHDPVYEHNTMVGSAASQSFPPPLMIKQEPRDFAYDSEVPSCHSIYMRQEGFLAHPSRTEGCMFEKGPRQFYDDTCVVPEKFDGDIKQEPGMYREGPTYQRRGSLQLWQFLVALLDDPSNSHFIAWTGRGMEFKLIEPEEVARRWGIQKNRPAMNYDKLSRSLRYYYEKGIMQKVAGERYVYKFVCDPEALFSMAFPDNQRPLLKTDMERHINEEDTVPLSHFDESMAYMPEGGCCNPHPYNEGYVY
# Chain of ELF1 (P32519 whole entry): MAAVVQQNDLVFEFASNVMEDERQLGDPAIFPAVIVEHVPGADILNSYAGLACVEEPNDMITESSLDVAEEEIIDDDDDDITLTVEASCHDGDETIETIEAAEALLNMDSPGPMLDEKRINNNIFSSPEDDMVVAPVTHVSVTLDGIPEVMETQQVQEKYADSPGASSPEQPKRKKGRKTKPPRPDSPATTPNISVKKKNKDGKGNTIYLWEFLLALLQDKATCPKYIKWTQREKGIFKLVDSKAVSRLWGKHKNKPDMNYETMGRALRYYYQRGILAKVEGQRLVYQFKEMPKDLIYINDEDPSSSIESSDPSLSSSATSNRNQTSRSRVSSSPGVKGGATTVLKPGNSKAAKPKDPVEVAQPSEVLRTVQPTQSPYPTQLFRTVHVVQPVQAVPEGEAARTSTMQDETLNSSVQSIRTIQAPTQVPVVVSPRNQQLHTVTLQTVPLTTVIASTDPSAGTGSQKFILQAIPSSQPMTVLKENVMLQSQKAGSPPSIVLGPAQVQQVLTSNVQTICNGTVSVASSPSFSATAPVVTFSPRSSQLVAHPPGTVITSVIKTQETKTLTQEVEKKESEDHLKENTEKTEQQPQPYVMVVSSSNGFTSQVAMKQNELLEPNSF
# Chain of ELF4 (Q99607 whole entry): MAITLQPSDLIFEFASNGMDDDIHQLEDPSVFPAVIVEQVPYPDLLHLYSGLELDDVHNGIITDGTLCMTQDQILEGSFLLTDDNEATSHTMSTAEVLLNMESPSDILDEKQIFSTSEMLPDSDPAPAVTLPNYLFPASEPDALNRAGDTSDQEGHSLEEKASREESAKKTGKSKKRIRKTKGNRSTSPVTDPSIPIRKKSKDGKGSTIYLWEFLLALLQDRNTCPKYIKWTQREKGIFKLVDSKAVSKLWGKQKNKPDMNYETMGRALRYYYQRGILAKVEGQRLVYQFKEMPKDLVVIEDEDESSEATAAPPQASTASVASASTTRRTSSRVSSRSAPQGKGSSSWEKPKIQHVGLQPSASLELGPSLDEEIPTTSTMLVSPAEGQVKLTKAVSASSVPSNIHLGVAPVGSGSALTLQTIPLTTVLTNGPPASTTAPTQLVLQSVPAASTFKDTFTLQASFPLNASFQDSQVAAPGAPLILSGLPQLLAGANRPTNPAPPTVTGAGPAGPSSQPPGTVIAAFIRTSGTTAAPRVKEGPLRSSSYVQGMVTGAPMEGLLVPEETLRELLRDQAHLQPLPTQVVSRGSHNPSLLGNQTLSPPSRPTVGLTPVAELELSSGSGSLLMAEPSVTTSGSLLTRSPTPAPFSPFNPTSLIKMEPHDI
# Chain of SPIB (Q01892 whole entry): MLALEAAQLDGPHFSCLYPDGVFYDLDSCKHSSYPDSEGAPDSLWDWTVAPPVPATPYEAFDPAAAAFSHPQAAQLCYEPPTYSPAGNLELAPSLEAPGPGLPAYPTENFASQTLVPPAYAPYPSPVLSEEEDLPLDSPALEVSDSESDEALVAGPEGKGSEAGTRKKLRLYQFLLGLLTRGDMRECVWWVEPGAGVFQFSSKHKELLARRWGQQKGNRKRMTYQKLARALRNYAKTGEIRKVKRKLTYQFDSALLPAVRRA
sequence,measurement,setting,value
CCACAC,binding signal,[1],"1.07 fold enrichment (6-mer frequency, TF over GST control)"
same,binding signal,[2],"1.07 fold enrichment (6-mer frequency, TF over GST control)"
same,binding signal,[3],"1.1 fold enrichment (6-mer frequency, TF over GST control)"
same,binding signal,[4],"1.07 fold enrichment (6-mer frequency, TF over GST control)"
same,binding signal,[5],"1.12 fold enrichment (6-mer frequency, TF over GST control)"
same,binding signal,[6],"1.12 fold enrichment (6-mer frequency, TF over GST control)"
same,binding signal,[7],"1.04 fold enrichment (6-mer frequency, TF over GST control)"
same,binding signal,[8],"1.11 fold enrichment (6-mer frequency, TF over GST control)"
same,binding signal,[9],"1.11 fold enrichment (6-mer frequency, TF over GST control)"
same,binding signal,[10],"1.11 fold enrichment (6-mer frequency, TF over GST control)"
same,binding signal,[11],"1.18 fold enrichment (6-mer frequency, TF over GST control)"
same,binding signal,[12],"1.1 fold enrichment (6-mer frequency, TF over GST control)"
same,binding signal,[13],"1.1 fold enrichment (6-mer frequency, TF over GST control)"
same,binding signal,[14],"1.08 fold enrichment (6-mer frequency, TF over GST control)"
same,binding signal,[15],"1.11 fold enrichment (6-mer frequency, TF over GST control)"
same,binding signal,[16],"1.03 fold enrichment (6-mer frequency, TF over GST control)"
same,binding signal,[17],"1.13 fold enrichment (6-mer frequency, TF over GST control)"
same,binding signal,[18],"1 fold enrichment (6-mer frequency, TF over GST control)"
same,binding signal,[19],"1.02 fold enrichment (6-mer frequency, TF over GST control)"
